Test results from PubChem BioAssay (Tox21).
Values joined by “and” are separate entries in the source; they are usually repeats but may differ in a detail not shown here. Equal values may be shown once. Results filed as inconclusive are left out. A structure can be active in one record and inactive in another. Active and inactive are the calls of the source. The call rests on the fitted dose curve; in most records, active means well fitted curve in the direction sought with a large enough effect in the repeat runs; inconclusive means weak or mixed curves; inactive means no such curve, though single readings can be large; an effect the other way counts as inactive or inconclusive.

Legend:
[1] = A CellTox Green Cytotoxicity Assay to monitor cytotoxicity in HEK293 cells - 40 hour (AID 1224871); further: nearly all actives have a fitted effect of over 45% in size; further: potency means the concentration at half of the fitted maximal effect
Method in brief: (§1)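 Each value comes from one timepoint of a single continuous run in which HEK293 cells with CellTox Green were exposed to compound for up to 40 h at 37 C, dye fluorescence rising with cell death.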

[2] = qHTS RealTime-Glo MT Cell Viability Assay in HEK293 cells - 16 hour (AID 1224872); further: nearly all actives have a fitted effect of over 50% in size; further: potency means the concentration at half of the fitted maximal effect
Method in brief: (§2)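 Assay medium contained NanoLuc luciferase plus cell-permeant prosubstrate, added with HEK293 cells at 600 cells/well. After 5 h at 37 C/5% CO2 compounds were added; plates stayed at 37 C for 40 h with serial luminescence reads.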

[3] = qHTS RealTime-Glo MT Cell Viability Assay in HepG2 cells - 8 hour (AID 1224873); further: nearly all actives have a fitted effect of over 55% in size
Method in brief: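 HepG2 cells mixed with RealTime-Glo MT reagents (NanoLuc plus cell-permeant prosubstrate) were seeded at 600 cells/well, incubated 5 h at 37 C/5% CO2, then pinned with compounds in DMSO; nonlytic luminescence tracked viability during 40 h treatment.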

[4] = qHTS RealTime-Glo MT Cell Viability Assay in HEK293 cells - 40 hour (AID 1224874); settings: RealTime-Glo luminescence; max response: stronger effect = lower value; further: nearly all actives have a fitted effect of over 50% in size; further: potency means the concentration at half of the fitted maximal effect
Method in brief: (§3)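 qHTS format; HEK293 cells with NanoLuc/prosubstrate reagent, 37 C/5% CO2 for 5 h pre-dosing; compounds 23 nL in DMSO; luminescence at each time point reflects viable cells.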

[5] = A CellTox Green Cytotoxicity Assay to monitor cytotoxicity in HEK293 cells - 24 hour (AID 1224875); further: series mostly up to about 77 µM; nearly all actives have a fitted effect of over 45% in size
Method in brief: as §1

[6] = A CellTox Green Cytotoxicity Assay to monitor cytotoxicity in HepG2 cells - 16 hour (AID 1224876); further: nearly all actives have a fitted effect of over 45% in size; further: potency means the concentration at half of the fitted maximal effect
Method in brief: (§4)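 Continuous culture of HepG2 cells with a membrane-impermeant DNA dye; rising fluorescence marks dead cells. Compound exposure lasted up to 40 h at 37 C, with reads every 8 h from 0 h.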

[7] = A CellTox Green Cytotoxicity Assay to monitor cytotoxicity in HepG2 cells - 24 hour (AID 1224878); further: nearly all actives have a fitted effect of over 45% in size; further: potency means the concentration at half of the fitted maximal effect
Method in brief: as §4

[8] = qHTS RealTime-Glo MT Cell Viability Assay in HEK293 cells - 0 hour (AID 1224880)
Method in brief: as §3

[9] = A CellTox Green Cytotoxicity Assay to monitor cytotoxicity in HEK293 cells - 32 hour (AID 1224881); further: nearly all actives have a fitted effect of over 40% in size; further: potency means the concentration at half of the fitted maximal effect
Method in brief: as §1

[10] = A CellTox Green Cytotoxicity Assay to monitor cytotoxicity in HepG2 cells - 0 hour (AID 1224882); further: nearly all actives have a fitted effect of over 35% in size; further: potency means the concentration at half of the fitted maximal effect
Method in brief: as §4

[11] = A CellTox Green Cytotoxicity Assay to monitor cytotoxicity in HepG2 cells - 32 hour (AID 1224883); further: nearly all actives have a fitted effect of over 50% in size; further: potency means the concentration at half of the fitted maximal effect
Method in brief: as §4

[12] = A CellTox Green Cytotoxicity Assay to monitor cytotoxicity in HEK293 cells - 8 hour (AID 1224884); further: nearly all actives have a fitted effect of over 35% in size; further: potency means the concentration at half of the fitted maximal effect
Method in brief: as §1

[13] = qHTS RealTime-Glo MT Cell Viability Assay in HepG2 cells - 16 hour (AID 1224885); further: nearly all actives have a fitted effect of over 50% in size
Method in brief: (§5)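 qHTS, HepG2, 600 cells/well, RealTime-Glo (NanoLuc + prosubstrate) added with cells; 5 h preincubation; DMSO compound addition; 37 C; luminescence at 0/8/16/24/32/40 h.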

[14] = qHTS RealTime-Glo MT Cell Viability Assay in HEK293 cells - 24 hour (AID 1224886); further: nearly all actives have a fitted effect of over 50% in size; further: potency means the concentration at half of the fitted maximal effect
Method in brief: as §2

[15] = qHTS RealTime-Glo MT Cell Viability Assay in HEK293 cells - 8 hour (AID 1224887); further: nearly all actives have a fitted effect of over 50% in size; further: potency means the concentration at half of the fitted maximal effect
Method in brief: as §3

[16] = A CellTox Green Cytotoxicity Assay to monitor cytotoxicity in HEK293 cells - 16 hour (AID 1224888); further: nearly all actives have a fitted effect of over 35% in size
Method in brief: as §1

[17] = qHTS RealTime-Glo MT Cell Viability Assay in HepG2 cells - 0 hour (AID 1224889); further: nearly all actives have a fitted effect of over 50% in size
Method in brief: as §5

[18] = A CellTox Green Cytotoxicity Assay to monitor cytotoxicity in HepG2 cells - 8 hour (AID 1224890); further: nearly all actives have a fitted effect of over 45% in size; further: potency means the concentration at half of the fitted maximal effect
Method in brief: as §4

[19] = qHTS RealTime-Glo MT Cell Viability Assay in HepG2 cells - 32 hour (AID 1224877); further: nearly all actives have a fitted effect of over 55% in size
Method in brief: as §5

[20] = A CellTox Green Cytotoxicity Assay to monitor cytotoxicity in HepG2 cells - 40 hour (AID 1224879); further: nearly all actives have a fitted effect of over 40% in size; further: potency means the concentration at half of the fitted maximal effect
Method in brief: as §4
On the % scale 0 is the no-effect control and ±100 the full control effect.

CCCCCCCCOc1ccc(C(=O)c2ccccc2)c(O)c1
inactive: Potency [1] | Potency [2] | outcome [3] | max response [4] -20.9% and 7.71% and 4.9% | Potency [5] | Potency [6] | Potency [7] | Potency [8] | Potency [9] | Potency [10] | Potency [11] | Potency [12] | Potency [13] | Potency [14] | Potency [15] | Potency [16] | Potency [17] | Potency [18]

COC(=O)c1ccc(O)cc1
inactive: Potency [1] | Potency [5] | Potency [6] | Potency [9] | Potency [10] | Potency [11] | Potency [12] | Potency [16] | Potency [18]

O=C1OC(c2ccc(O)cc2)(c2ccc(O)cc2)c2ccccc21
inactive: Potency [1] | Potency [2] | outcome [3] | max response [4] -0.757% | Potency [5] | Potency [6] | Potency [8] | Potency [9] | Potency [10] | Potency [11] | Potency [12] | Potency [13] | Potency [14] | Potency [15] | Potency [16] | Potency [17] | Potency [18]

NC(=O)c1ccc([N+](=O)[O-])cc1Cl
inactive: Potency [1] | Potency [2] | outcome [3] | max response [4] -1.29% and 1.15% | Potency [5] | Potency [6] | Potency [8] | Potency [9] | Potency [10] | Potency [11] | Potency [12] | Potency [13] | Potency [14] | Potency [15] | Potency [17] | Potency [18]

CCOCCO
inactive: Potency [1] | Potency [2] | outcome [3] | max response [4] 1.5% and 7.11% | Potency [5] | Potency [6] | Potency [8] | Potency [9] | Potency [10] | Potency [11] | Potency [12] | Potency [13] | Potency [14] | Potency [15] | Potency [17] | Potency [18]

Nc1ccc(N=Nc2ccccc2)c(N)n1
active: Potency [4] 24.7 µM and 24.5 µM | Potency [11] 31.1 µM and 17.4 µM | Potency [14] 39.1 µM and 24.5 µM
inactive: Potency [1] | outcome [3] | Potency [5] | Potency [6] | outcome [19] | Potency [8] | Potency [9] | Potency [10] | Potency [12] | Potency [13] | Potency [17] | Potency [18]

CC(=O)Oc1ccccc1C(=O)O
inactive: Potency [1] | Potency [2] | outcome [3] | max response [4] -0.0178% and 14.7% and 2.62% | Potency [5] | Potency [6] | Potency [8] | Potency [9] | Potency [10] | Potency [11] | Potency [12] | Potency [13] | Potency [14] | Potency [15] | Potency [16] | Potency [17] | Potency [18]

CC(C)Cc1ccc(C(C)C(=O)O)cc1 (stereo not given)
inactive: Potency [1] | Potency [2] | outcome [3] | max response [4] 5.92% and 7.46% and 3.63% | Potency [5] | Potency [6] | Potency [20] | Potency [8] | Potency [9] | Potency [10] | Potency [11] | Potency [12] | Potency [13] | Potency [14] | Potency [15] | Potency [17] | Potency [18]

Cc1c(N(C)CS(=O)(=O)O)c(=O)n(-c2ccccc2)n1C
inactive: Potency [1] | Potency [2] | outcome [3] | max response [4] -0.4% and 7.69% | Potency [5] | Potency [6] | Potency [20] | Potency [8] | Potency [9] | Potency [10] | Potency [11] | Potency [12] | Potency [13] | Potency [14] | Potency [15] | Potency [16] | Potency [17] | Potency [18]

CCn1cc(C(=O)O)c(=O)c2ccc(C)nc21
inactive: Potency [1] | Potency [2] | outcome [3] | max response [4] 3.61% and -3.49% and 2.76% | Potency [5] | Potency [6] | Potency [7] | Potency [8] | Potency [9] | Potency [10] | Potency [11] | Potency [12] | Potency [13] | Potency [14] | Potency [15] | Potency [17] | Potency [18]

C=CC(=O)NC(C)(C)CS(=O)(=O)O
inactive and 43.6 µM (active): Potency [1] | Potency [20] | Potency [9] | Potency [12]
inactive and 38.9 µM (active): Potency [18]
inactive: Potency [2] | outcome [3] | max response [4] -2.52% and 4.35% and 4.55% | outcome [19] | Potency [8] | Potency [13] | Potency [14] | Potency [15] | Potency [17]
inactive and 24.5 µM (active): Potency [6] | Potency [7] | Potency [11]
inactive and 27.5 µM (active): Potency [10]

CC(C)CC(C)CC(O)CC(C)C (stereo not given)
inactive: Potency [1] | Potency [2] | outcome [3] | max response [4] -0.631% and 5.18% | Potency [5] | Potency [6] | Potency [8] | Potency [9] | Potency [10] | Potency [11] | Potency [12] | Potency [13] | Potency [14] | Potency [15] | Potency [17] | Potency [18]

CCCCOC(=O)CCCCCCCCC(=O)OCCCC
inactive: Potency [1] | Potency [2] | outcome [3] | max response [4] 14.7% and 5.35% | Potency [5] | Potency [6] | Potency [7] | Potency [8] | Potency [9] | Potency [10] | Potency [11] | Potency [12] | Potency [13] | Potency [14] | Potency [15] | Potency [16] | Potency [17] | Potency [18]

O=[N+]([O-])c1ccc(O)cc1
inactive: Potency [1] | Potency [2] | outcome [3] | max response [4] -24.7% and -8.36% and 4.76% | Potency [5] | Potency [6] | Potency [8] | Potency [9] | Potency [10] | Potency [11] | Potency [12] | Potency [13] | Potency [14] | Potency [15] | Potency [16] | Potency [17] | Potency [18]

C=C(C)OC(C)=O
inactive: Potency [1] | Potency [2] | outcome [3] | max response [4] 5.33% and 0.384% | Potency [5] | Potency [6] | Potency [7] | Potency [8] | Potency [9] | Potency [10] | Potency [11] | Potency [12] | Potency [13] | Potency [14] | Potency [15] | Potency [17] | Potency [18]

OC[C@@H](O)[C@@H](O)[C@H](O)[C@H](O)CO
inactive: Potency [1] | Potency [2] | outcome [3] | max response [4] 5.62% and 0.187% and 10.1% | Potency [5] | Potency [6] | Potency [8] | Potency [9] | Potency [10] | Potency [11] | Potency [12] | Potency [13] | Potency [14] | Potency [15] | Potency [17] | Potency [18]

CC(=O)CCC(C)C
inactive and 38.9 µM (active): Potency [6] | Potency [7] | Potency [10] | Potency [11] | Potency [12]
inactive and 43.6 µM (active): Potency [18]
inactive and 34.7 µM (active): Potency [9]
inactive and 24.5 µM (active): Potency [1]
inactive: Potency [2] | outcome [3] | max response [4] -1.02% and 1.57% | outcome [19] | Potency [8] | Potency [13] | Potency [14] | Potency [15] | Potency [17]

c1ccc2[nH]c(-c3cscn3)nc2c1
inactive: Potency [1] | outcome [3] | max response [4] -21.8% | Potency [5] | Potency [6] | Potency [8] | Potency [9] | Potency [10] | Potency [11] | Potency [12] | Potency [13] | Potency [14] | Potency [15] | Potency [17] | Potency [18]

C[C@]12CC[C@@H]3c4ccc(O)cc4C[C@@H](CCCCCCCCCS(=O)CCCC(F)(F)C(F)(F)F)[C@H]3[C@@H]1CC[C@@H]2O (stereo not given in full)
active: Potency [2] 43.6 µM | Potency [4] 43.6 µM | Potency [14] 43.6 µM | Potency [15] 43.6 µM
inactive: Potency [1] | Potency [5] | Potency [6] | Potency [7] | Potency [20] | Potency [8] | Potency [9] | Potency [10] | Potency [11] | Potency [12] | Potency [13] | Potency [17] | Potency [18]

CC(O)COc1ccccc1 (stereo not given)
inactive: Potency [1] | Potency [2] | outcome [3] | max response [4] 1.14% and -0.457% and -1.74% | Potency [5] | Potency [6] | Potency [7] | Potency [8] | Potency [9] | Potency [10] | Potency [11] | Potency [12] | Potency [13] | Potency [14] | Potency [15] | Potency [16] | Potency [17] | Potency [18]

COCC(C)N (stereo not given)
inactive: Potency [1] | Potency [2] | outcome [3] | max response [4] 4.72% and 4.68% | Potency [5] | Potency [6] | Potency [20] | Potency [8] | Potency [9] | Potency [10] | Potency [11] | Potency [12] | Potency [13] | Potency [14] | Potency [15] | Potency [16] | Potency [17] | Potency [18]

N[C@@H](Cc1c[nH]c2ccccc12)C(=O)O
inactive: Potency [1] | Potency [2] | outcome [3] | max response [4] 11.5% | Potency [5] | Potency [6] | Potency [7] | Potency [8] | Potency [9] | Potency [10] | Potency [11] | Potency [12] | Potency [13] | Potency [14] | Potency [15] | Potency [16] | Potency [17] | Potency [18]
